Assay results published in PubChem BioAssay AID1903 (Southern Research Specialized Biocontainment Screening …, 2009).
Hit rate of the full screen: of about 310,000 compounds, about 1,200 (0.39%) were called active. How the calls were made is not given here. Not all results are given here. Entries with a potency or affinity are not part of this list.

What follows are molecules tested against Large T antigen (Simian virus 40) (UniProt P03070) (assay: SV40 large T antigen inhibitors, biochemical (AID 1903)). Conditions: SV40 large T antigen ATPase/helicase inhibition assay; at 20 µM; stronger effect = higher value.
Sequence of Large T antigen (Simian virus 40) (P03070 whole entry, looked up): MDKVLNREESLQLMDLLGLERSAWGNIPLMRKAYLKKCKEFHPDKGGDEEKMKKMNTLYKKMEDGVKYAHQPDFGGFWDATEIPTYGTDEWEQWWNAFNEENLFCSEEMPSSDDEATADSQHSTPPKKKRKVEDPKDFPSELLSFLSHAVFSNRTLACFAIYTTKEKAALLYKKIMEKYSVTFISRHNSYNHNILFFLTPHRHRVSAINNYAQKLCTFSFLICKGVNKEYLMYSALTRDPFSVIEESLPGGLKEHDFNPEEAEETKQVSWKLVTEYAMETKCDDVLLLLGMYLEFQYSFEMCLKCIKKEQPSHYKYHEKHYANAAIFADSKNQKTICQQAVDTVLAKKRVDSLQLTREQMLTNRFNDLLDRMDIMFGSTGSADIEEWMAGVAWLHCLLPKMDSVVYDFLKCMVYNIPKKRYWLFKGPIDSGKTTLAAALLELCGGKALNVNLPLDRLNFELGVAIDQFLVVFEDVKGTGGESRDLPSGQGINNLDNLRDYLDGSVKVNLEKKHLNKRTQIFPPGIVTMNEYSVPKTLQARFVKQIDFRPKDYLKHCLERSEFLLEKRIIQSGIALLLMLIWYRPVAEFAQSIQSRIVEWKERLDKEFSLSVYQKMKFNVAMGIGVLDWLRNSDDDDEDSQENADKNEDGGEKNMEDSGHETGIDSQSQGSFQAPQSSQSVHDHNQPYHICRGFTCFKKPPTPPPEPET

inhibition, inactive:
C=CCOc1ccc(CNc2ccc3[nH]c(=O)[nH]c3c2)cc1OC 13.7%
Oc1ccc(NCc2cccc(OCc3ccc(F)cc3)c2)cc1 29.3%
Fc1ccc(CNc2ccc(CNc3ncn[nH]3)cc2)cc1 19.6%
C=CCOc1ccc(CNc2ccc(NC(=O)CCC)cc2)cc1OCC 18.3%
C=CCOc1cccc(CNCc2ccncc2)c1 8.06%
C=CCOc1cccc(CNc2cccc(C(=O)O)c2)c1 15.2%
CNC(=O)COc1coc(CN2CCN(c3ccc(OC)cc3)CC2)cc1=O 21.7%
COc1ccc(-n2ccnc2SCC(=O)Nc2ccccc2)cc1 15%
CC(=O)c1ccc(N2CCN(C(=O)Cc3cccs3)CC2)cc1 1.64%
Cc1ccc2cccnc2c1N 5.53%
Cc1ccc2nc(C)c(C)nc2c1N 17.3%
Cc1cccc(-c2nnc(NC(=O)c3ccco3)s2)c1 8.94%
CN(c1ccc(F)cc1)S(=O)(=O)c1ccc2[nH]cc(C(=O)O)c(=O)c2c1 5.14%
COc1cccc(C(=O)Nc2c3c(nn2-c2ccc([N+](=O)[O-])cc2)CS(=O)(=O)C3)c1 3.72%
CCN(CC)C(=O)CSc1nc2ccc(NC(=O)CSc3nnc(N)s3)cc2s1 5.67%
CCN(CC)S(=O)(=O)c1cccc(NC(=O)CSc2nnc(N)s2)c1 2.59%
Cc1cccc(OCC(=O)NNC(=O)CCc2ccccc2)c1 15.5%
Nc1ccc(S(=O)(=O)NNC(=O)C(=O)NNc2ccccn2)cc1 11.5%
Cn1c(=O)c2c(nc(N3CCOCC3)n2CCSc2ncccn2)n(C)c1=O 12.4%
COc1ccc(N=Cc2c(O)n(-c3cccc(C)n3)c(=O)c3ccccc23)c(OC)c1 13.7%
COc1ccccc1N=Cc1c(C)[nH]n(-c2ccc(C)cc2C)c1=O 27.4%
COc1cc(SC#N)ccc1N=Cc1c(C)[nH]n(-c2ccc(Cl)cc2)c1=O 17.5%
COc1cc(S(=O)(=O)Nc2ccc(C)cc2)ccc1N=Cc1c(C)[nH]n(-c2ccc(C)cc2)c1=O 2.78%
COc1cc(SC#N)ccc1N=Cc1c(C)[nH]n(-c2ccc(C)c(C)c2)c1=O 35.9%
COc1cccc(N=Cc2c(O)n(-c3cccc(C)n3)c(=O)c3ccccc23)c1 18%
CCON1C(=O)CN(C(=O)OC)C1c1ccc(Cl)cc1Cl (configuration not stated) 19.9%
Cc1ccccc1NC(=O)Cn1nnc2sc3c(c2c1=O)CC(C)(C)OC3 7.47%
O=C(Nc1ccc(S(=O)(=O)N2CCCCC2)cc1)C1CC(=O)N(Cc2ccccc2)C1 (configuration not stated) 16.5%
CSC1=NCCCN1C(=O)c1c(-c2ccccc2Cl)noc1C 10.2%
O=C(O)C1CCCC[C@H]1C(=O)Nc1ncc([N+](=O)[O-])s1 (some centres not stated) 3.81%
COc1ccc(CCNC(=S)Nc2ccc(C(C)C)cc2)cc1 13.7%
CC(/C=C1\SC(=S)N(CC(=O)O)C1=O)=C\c1ccccc1 19.5%
CC(=C\c1ccccc1)/C=C1/SC(=S)N(CCC(=O)O)C1=O 0.31%
Cc1ccc(-c2n[nH]c(=S)n2C)cc1 14.5%
Cc1ccc(S(=O)(=O)c2c(C)nn(-c3ccccc3)c2OC(=O)c2ccc(Br)o2)cc1 6.66%
O=C(Nc1nc2ccccc2n1Cc1ccccc1)c1ccco1 -0.22%
CCCCC/C(=N\NC(=O)CCC(=O)NCc1ccccc1)c1ccccc1 -0.61%
CCC/C(=N\NC(=O)CCC(=O)NCc1ccccc1)c1ccccc1 8.82%
Cc1ccc(-c2nc(CSCC(=O)NCCCN3CCOCC3)c(C)o2)cc1 26.4%
CN(C)c1ccc(C2OC(=O)C3(CCCC3)C(=O)C2(C)C)cc1 (configuration not stated) 1.45%
COc1cc(C(=O)OCCN2CCOCC2)ccc1O 25.1%
COc1cc(C(=O)OCCCN2CCOCC2)ccc1O 30.9%
COCCOc1ccc(C(F)(F)F)cc1NC(=O)c1ccc(C(F)(F)F)cc1 2.65%
C=C(c1ccc(O)cc1)c1ccc(O)cc1 12.5%
Oc1ccc(Oc2ccc(Oc3ccc(O)cc3)cc2)cc1 11.2%
COc1ccc2[nH]c(C(=O)NCCc3ccccc3)cc2c1 6.64%
Cc1ccc(OCCC(=O)OCC(=O)N2CCN(S(=O)(=O)c3ccc(Cl)cc3)CC2)cc1 30.2%
O=C(CCSc1ccccc1)N1CCN(c2ccccc2)CC1 8.73%
O=C(CCCOc1ccccc1)N1CCN(c2ccccc2)CC1 -0.15%
O=C(CCCOc1ccccc1)N1CCN(c2ccc(F)cc2)CC1 0.74%
O=C(CCSc1ccc(Cl)cc1)N1CCOCC1 23.4%
Cc1ccc(OCCC(=O)OCC(=O)N2CCN(S(=O)(=O)c3ccc(C)cc3)CC2)cc1 10.3%
CCOC(=O)N1CCN(c2ccc([N+](=O)[O-])cc2)CC1 5.56%
CCOC(=O)N1CCN(c2ccc(Cl)cc2)CC1 24.6%
COc1ccc(OC)c(CCNC(=O)c2ccc3c(c2)N(Cc2ccccc2)CCS3)c1 -0.13%
O=C(CNC(=O)c1cccc(F)c1)OCC(=O)N1CCCc2ccccc21 7.9%
Cc1ccc(NS(=O)(=O)c2ccc(CCC(=O)NCCCOC(C)C)cc2)cc1 5.53%
COc1ccc(S(=O)(=O)c2nnn(-c3cccc(OC)c3)c2N)cc1 22.2%
O=[N+]([O-])c1ccc(-n2cccc2/C=N/Nc2nc(N3CCCCC3)nc(N3CCCCC3)n2)cc1 9.66%
O=C(CNC(=O)c1ccccc1F)OCC(=O)N1CCCCC1 7.93%
Cc1cc(C)c(S(=O)(=O)c2ccccc2C)c(N(C)C)n1 21.5%
COc1cc(/C=C2\SC(=S)N(CCC(=O)Nc3ccc(O)cc3)C2=O)cc(OC)c1OC 5.27%
O=C(Nc1ccc2c(c1)OCO2)c1ccc(NC2CC2)c([N+](=O)[O-])c1 12.5%
CCn1c(-c2nn(-c3ccccc3)ccc2=O)n[nH]c1=S 9.69%
COc1ccc(NS(=O)(=O)c2cccc(C(=O)NCC(c3ccccc3OC)N3CCCC3)c2)cc1 (configuration not stated) 5.32%
COc1ccc(OCC(=O)N2CCN(c3cccc(C(F)(F)F)c3)CC2)cc1 17%
COc1cc(OC)cc(C(=O)NCC(=O)N2CCCCC2)c1 4.74%
O=C(COc1cccc(C(F)(F)F)c1)N1CCN(c2ccccc2O)CC1 22.7%
O=C(C1CC1)N1CCN(c2ccc(F)cc2)CC1 2.25%
COc1ccc(C(=O)NCC(=O)N2CCN(c3ccc(Cl)cc3)CC2)cc1 10.9%
O=C(C1CC1)N1CCN(c2ccc([N+](=O)[O-])cc2)CC1 12.1%
Cc1ccc(OCCCC(=O)N2CCOCC2)cc1 0.37%
COc1ccc(N2CCN(C(=O)COC(=O)CCOc3ccc(C)cc3)CC2)cc1 10.6%
c1ccc(Nc2nc(-c3ccccc3)ns2)cc1 -2.89%
CSc1nnc2c(n1)OC(c1cccn1C)N(C(C)=O)c1ccccc1-2 (configuration not stated) 15.3%
Cn1cnc(S(=O)(=O)NCc2ccccc2)c1 6.21%
Cc1ccc(C(=O)Nc2ccc(S(=O)(=O)N3CCOCC3)cc2)cc1C 0.36%
O=C(CNC(=O)c1ccc(Br)cc1)OCC(=O)c1ccccc1 11.9%
Cc1ccc(C(=O)NCC(=O)N2CCN(c3ncccn3)CC2)s1 -1.43%
O=C(NCc1ccco1)C(c1ccncc1)N(C(=O)Cc1cccs1)c1ccccc1 (configuration not stated) 7.67%
Cc1cccc(Nc2ncc3c(n2)CC(C)CC3=O)c1 (configuration not stated) 7.64%
CCOc1ccccc1NC(=S)N1CCN(c2ccc(OC)cc2)CC1 7.58%
CCOc1ccccc1NC(=S)N1CCN(c2ccccc2)CC1 3.57%
CN(Cc1ccco1)S(=O)(=O)c1ccc(CN2C(=O)c3cccnc3C2=O)s1 16.5%
COc1ccc(N2CCC(CNC(=S)Nc3cccc(OC)c3)C2)cc1 (configuration not stated) 19.4%
COc1ccc(N2CCC(CNC(=O)Nc3ccc(Cl)cc3)C2)cc1 (configuration not stated) 21.5%
CCOc1ccc(NC(=O)NCC2CCN(c3ccc(OC)cc3)C2)cc1 (configuration not stated) 22.4%
COc1ccc(N2CCC(CNC(=O)Nc3ccc(C)c(C)c3)C2)cc1 (configuration not stated) 9.39%
CC(C)CN(C(=O)COC(=O)C1CC1)c1c(N)n(Cc2ccccc2)c(=O)[nH]c1=O 17.3%
Cc1c(Cl)cccc1NC(=O)CN1CCC(NC(=O)C2CCCCC2)CC1 8.83%
COc1cccc(NC(=O)CCC(=O)Nc2cccc(OC)c2)c1 11.8%
CC(=Nc1ccccc1)Nc1ccccc1 9.53%
NC(=Nc1ccccc1)Nc1ccccc1 15.7%
COc1ccc(OCC(=O)Nc2cccc(OC)c2)cc1 2.29%
NC(=O)C[n+]1cccc(/C=N/O)c1 2.56%
c1ccc(-c2nn3c(Cn4cnc5ccccc54)nnc3s2)cc1 -0.363%
COc1ccc(/C=C2\SC(=S)N(C(Cc3ccccc3)C(=O)O)C2=O)cc1 (configuration not stated) -3.2%
COc1cc(/C=C2\SC(=S)N(C(C(=O)O)c3ccccc3)C2=O)cc(OC)c1OC (configuration not stated) 27.9%
COc1cccc(/C=C2\SC(=S)N(C(Cc3ccccc3)C(=O)O)C2=O)c1 (configuration not stated) 33.3%
O=C(O)C(c1ccccc1)N1C(=O)/C(=C/c2cccs2)SC1=S (configuration not stated) 19.8%
CCOc1ccc(/C=C2/SC(=S)N(C(C(=O)O)c3ccccc3)C2=O)cc1OCC (configuration not stated) 19%
CCOc1ccc(/C=C2\SC(=S)N(C(C(=O)O)c3ccccc3)C2=O)cc1OC (configuration not stated) 23.8%
